# Experimental data from the supplement of paper PMC4466140.
# Target: AgAbp1
# Assay: SPOT peptide array binding signal intensity (averaged, normalized) (arbitrary units (background-subtracted, floor 0; scale differs between SH3 domains)); higher = stronger binding of the SH3 domain to the peptide
# Summary of the method: (§1)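 Cellulose membranes carried synthetic 15-mer peptides with cysteines swapped for serines. These were incubated overnight at 4°C with 10 μg/ml of GST-fused SH3 domains from four yeast species in TBS-based blocking buffer. Binding signal, detected with anti-GST antibody and quantified in Genespotter, is the normalized, background-subtracted spot intensity averaged over replicates, in arbitrary units specific to each domain.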
row,Binder,SPOT peptide array binding signal intensity
1,NNQRRKPLLLNIGDH,108

# Target: AgBbc1
# Assay: as above
# Summary of the method: as §1
row,Binder,SPOT peptide array binding signal intensity
1,NNQRRKPLLLNIGDH,≤ 0

# Target: AgBem1-D1
# Assay: as above
# Summary of the method: as §1
row,Binder,SPOT peptide array binding signal intensity
1,NNQRRKPLLLNIGDH,≤ 0

# Target: AgBzz1-D1
# Assay: as above
# Summary of the method: as §1
row,Binder,SPOT peptide array binding signal intensity
1,NNQRRKPLLLNIGDH,≤ 0

# Target: AgBzz1-D2
# Assay: as above
# Summary of the method: as §1
row,Binder,SPOT peptide array binding signal intensity
1,NNQRRKPLLLNIGDH,54

# Target: AgCyk3
# Assay: as above
# Summary of the method: as §1
row,Binder,SPOT peptide array binding signal intensity
1,NNQRRKPLLLNIGDH,0.5

# Target: AgFus1
# Assay: as above
# Summary of the method: as §1
row,Binder,SPOT peptide array binding signal intensity
1,NNQRRKPLLLNIGDH,305

# Target: AgHof1
# Assay: as above
# Summary of the method: as §1
row,Binder,SPOT peptide array binding signal intensity
1,NNQRRKPLLLNIGDH,6

# Target: AgHse1
# Assay: as above
# Summary of the method: as §1
row,Binder,SPOT peptide array binding signal intensity
1,NNQRRKPLLLNIGDH,1660

# Target: AgLsb1
# Assay: as above
# Summary of the method: as §1
row,Binder,SPOT peptide array binding signal intensity
1,NNQRRKPLLLNIGDH,≤ 0

# Target: AgLsb4
# Assay: as above
# Summary of the method: as §1
row,Binder,SPOT peptide array binding signal intensity
1,NNQRRKPLLLNIGDH,≤ 0

# Target: AgMyo5
# Assay: as above
# Summary of the method: as §1
row,Binder,SPOT peptide array binding signal intensity
1,NNQRRKPLLLNIGDH,1

# Target: AgNbp2
# Assay: as above
# Summary of the method: as §1
row,Binder,SPOT peptide array binding signal intensity
1,NNQRRKPLLLNIGDH,68.5

# Target: AgRvs167
# Assay: as above
# Summary of the method: as §1
row,Binder,SPOT peptide array binding signal intensity
1,NNQRRKPLLLNIGDH,5.67

# Target: AgSho1
# Assay: as above
# Summary of the method: as §1
row,Binder,SPOT peptide array binding signal intensity
1,NNQRRKPLLLNIGDH,24.5

# Target: AgSla1-D1-D2
# Assay: as above
# Summary of the method: as §1
row,Binder,SPOT peptide array binding signal intensity
1,NNQRRKPLLLNIGDH,175

# Target: AgSla1-D3
# Assay: as above
# Summary of the method: as §1
row,Binder,SPOT peptide array binding signal intensity
1,NNQRRKPLLLNIGDH,5.5

# Target: CaAbp1-D1
# Assay: as above
# Summary of the method: as §1
row,Binder,SPOT peptide array binding signal intensity
1,NNQRRKPLLLNIGDH,330

# Target: CaAbp1-D2
# Assay: as above
# Summary of the method: as §1
row,Binder,SPOT peptide array binding signal intensity
1,NNQRRKPLLLNIGDH,458

# Target: CaBbc1
# Assay: as above
# Summary of the method: as §1
row,Binder,SPOT peptide array binding signal intensity
1,NNQRRKPLLLNIGDH,≤ 0

# Target: CaBem1-D1
# Assay: as above
# Summary of the method: as §1
row,Binder,SPOT peptide array binding signal intensity
1,NNQRRKPLLLNIGDH,≤ 0

# Target: CaBzz1-D1
# Assay: as above
# Summary of the method: as §1
row,Binder,SPOT peptide array binding signal intensity
1,NNQRRKPLLLNIGDH,≤ 0

# Target: CaBzz1-D2
# Assay: as above
# Summary of the method: as §1
row,Binder,SPOT peptide array binding signal intensity
1,NNQRRKPLLLNIGDH,≤ 0

# Target: CaCyk3
# Assay: as above
# Summary of the method: as §1
row,Binder,SPOT peptide array binding signal intensity
1,NNQRRKPLLLNIGDH,1.5

# Target: CaFus1
# Assay: as above
# Summary of the method: as §1
row,Binder,SPOT peptide array binding signal intensity
1,NNQRRKPLLLNIGDH,1030

# Target: CaHof1
# Assay: as above
# Summary of the method: as §1
row,Binder,SPOT peptide array binding signal intensity
1,NNQRRKPLLLNIGDH,≤ 0

# Target: CaHse1
# Assay: as above
# Summary of the method: as §1
row,Binder,SPOT peptide array binding signal intensity
1,NNQRRKPLLLNIGDH,21

# Target: CaLsb1
# Assay: as above
# Summary of the method: as §1
row,Binder,SPOT peptide array binding signal intensity
1,NNQRRKPLLLNIGDH,0.5

# Target: CaLsb4
# Assay: as above
# Summary of the method: as §1
row,Binder,SPOT peptide array binding signal intensity
1,NNQRRKPLLLNIGDH,≤ 0

# Target: CaMyo5
# Assay: as above
# Summary of the method: as §1
row,Binder,SPOT peptide array binding signal intensity
1,NNQRRKPLLLNIGDH,≤ 0
